Results on 53 compounds are retold here after PubChem BioAssay AID504706 (National Center for Advancing Translational Sciences (NCATS), 2011).

Molecules are shown by their SMILES. In all, about 320,000 compounds went through this assay and about 200 (0.062%) were called active. Roughly 6% stayed inconclusive and do not appear here. The sample holds actives, similar compounds and a random draw of the others, so the mix is not that of the screen. Calls follow the shape of the dose curve; as a rule, active = well fitted activation curve with a large enough effect; inconclusive = small, poorly fitted or top-dose-only effect; inactive = no such curve, though single readings can be large or run the other way.
Potency is read from the fitted curve at half-maximal effect.

The nature of this experiment: qHTS assay for re-activators of p53 using a Luc reporter. Also: nearly all actives have a fitted effect of over 45% in size. As to activity change, positive = activation: % of control where 0% means no effect. To be noted: H1299 p53-A138V BP100-luciferase reporter, luminescence, 24 h; series mostly up to 92.2 µM; activity change, positive = activation: at the top concentration. From the text:
The p53 tumor suppressor plays a key role in suppression of tumorigenesis and in human carcinogenesis. It is frequently found inactivated in human cancers, mainly by point mutation. These point mutations are found in a wide variety of human cancers and a majority of them affect the DNA binding domain of the protein. The point mutations either alter native p53 conformation or abolish DNA contact. Additionally, cancer cells with p53 mutations are more resistant to chemo-radiation therapies. In order to find activators to reactivate this important protein, a cell-based screen for p53-dependent luciferase-reporter expression was developed. A p53-null H1299 lung cancer cell line was stably co-transfected with a temperature sensitive p53 mutant, p53-A138V, and a p53-responsive BP100-luciferase reporter. This cell model has previously been characterized in a gene chip profiling experiment for p53 activation. By lowering the culture temperature from 37 deg C (mutant p53 conformation) to 32 deg C (w.t. p53 conformation), a 30-60 fold increase in activation of luciferase activity is observed. At assay temperate, 37 deg C, basal reporter expression is very low and after the addition of detection reagent, a luminescent read-out is carried out. NIH Chemical Genomics Center [NCGC] NIH Molecular Libraries Probe Production Centers Network [MLPCN] MLPCN Grant: DA031088-01A1 Assay Provider (PI): Yi Sung, University of Michigan at Ann Arbor
5ul of 1000 cells per well are dispensed in all wells except column 4, into white solid-bottom TC-treated Kalypsys plates. The cells are kept in Opti-MEM and supplemented with 10% FBS and dispensed using a Multidrop (Thermo). Then using the Kalypsys pin-tool, 23nl of compounds are pinned. The compounds are starting concentration at 10mM, with 1:5 dilution, 4 points, and the control compound nocodazole is pinned in column 1 at 25mM, 1:3 dilution, in duplicate, 25mM nocodazole is pinned in column 2. Please note, all concentrations are working concentrations. 5ul of 1pM purified luciferase enzyme is dispensed using the Kalypsys dispenser in column 4. Plates are incubated for 24 hrs at 37 deg C, 5% CO2, and 95% humidity. Then 4ul of the detection reagent Amplite (ABD Bioquest) is added using the Kalypsys dispenser. Plates are incubated for 10 min at ambient room temperature and are then read on the ViewLux (Perkin Elmer) using a clear filter for a luminescent read-out.
For orientation: Quantitative high-throughput screening tests each substance at several concentrations.
For `C[C@H](CO)N1C[C@H](C)[C@@H](CN(C)Cc2ccc(-c3ccccc3)cc2)Oc2ccc(NC(=O)Cn3cnnn3)cc2C1=O`, the “activity change, positive = activation” value was 0.106% (inactive). For `CCC(C)c1ccc(NC(=O)COC(=O)C2CCCC2)cc1` (stereo not drawn), the “activity change, positive = activation” value was 22.8% (inactive). With `COc1cc(C)ccc1OCC(=O)OCC(=O)c1ccc[nH]1`, the “activity change, positive = activation” value was -12.1% (inactive).

Take `CC1CCN(C(=O)CCNC(=O)c2ccccc2)CC1`: the “activity change, positive = activation” value was 19.5% (inactive).

With `CN(C(=O)c1cccc(NC(=O)Cc2ccc([N+](=O)[O-])cc2)c1)C1CCC1`, the “activity change, positive = activation” value is -5.23% (inactive). Turning to `CN(C)C(=O)CCc1ccc2c3c([nH]c2c1)[C@]1(C)[C@@H](C(=O)N2CCOCC2)C[C@H](CC(=O)NCCc2ccccn2)C(=O)N1CC3`, the “activity change, positive = activation” value is 21.2% (inactive). `CCn1c(=S)[nH]c2cc(S(=O)(=O)N3CCOCC3)ccc21`: the “activity change, positive = activation” value is -13.9% (inactive). As for `COc1ccccc1N(CCOc1ccccc1)S(=O)(=O)c1ccccc1`, the “activity change, positive = activation” value is 4.72% (inactive). As to `COc1ccc2nc3n(c(=O)c2c1)-c1cc(C)ccc1C(=O)NC3Cc1ccc(O)cc1` (stereo not drawn), the “activity change, positive = activation” value is 3.32% (inactive). Take `CSc1ccc(/C=N\NC(=O)CC(=O)NC(C)C)cc1`: the “activity change, positive = activation” value is 1.21% (inactive). As for `CC[C@]12c3[nH]c4ccc(Cl)cc4c3CCN1C(=O)[C@@H](CC(=O)NCCCOC)C[C@@H]2C(=O)N1CCN(C(=O)C2CC2)CC1`, the “activity change, positive = activation” value is 1.51% (inactive). For `Oc1ccc(Br)cc1/C=N/Nc1ccccn1`, the Potency was 28.2 µM (active). As to `Cc1cc(C(C)(C)C)n2nc(C)c(-c3ccccc3)c2n1`, the “activity change, positive = activation” value was 1.98% (inactive). Take `CC(C)N(C(=O)[C@H]1C[C@H](CC(=O)NC(C)(C)C)C(=O)N2CCc3c([nH]c4ccc(Cl)cc34)[C@]12C)C(C)C`: the “activity change, positive = activation” value is -11.8% (inactive).

Take `CC(=O)Nc1ccc(NC(=S)NC(=O)/C=C/c2ccccc2)cc1`: the “activity change, positive = activation” value is 1.32% (inactive). Same read-out and setting: the same measure for `Cc1c(Cl)cnc(NC(=O)COC(=O)C2CCCC2)c1Cl`: -1.21% (inactive); for `Cc1noc(C)c1NC(=O)Nc1ccc2c(c1)C(=O)N([C@H](C)CO)C[C@H](C)[C@@H](CN(C)C(=O)Nc1ccc(C(F)(F)F)cc1)O2`: 5.39% (inactive); for `CC(C)(C)OC(=O)C[C@@H]1C/C=C\C[C@H](CC(=O)N[C@@H](CO)Cc2ccccc2)C(=O)N[C@H](Cc2ccccc2)COC1=O`: 2.06% (inactive). Turning to `O=C(CSc1ncn[nH]1)Nc1nc(-c2cccc([N+](=O)[O-])c2)cs1`, the “activity change, positive = activation” value is 12.9% (inactive). Regarding `CCCc1cc(=O)[nH]c(SCC(=O)Nc2ccc(C(=O)Nc3ccccc3OC)cc2)n1`, the “activity change, positive = activation” value is -10.1% (inactive). As for `O=C1OC[C@@H]2CCCN2C(=O)[C@H](CC(=O)N(CCO)Cc2ccccc2)C/C=C\CC[C@@H]1Cc1ccc(F)cc1`, the “activity change, positive = activation” value was 5.47% (inactive). Take `Cc1cc(NC(=O)CSCC(=O)NC(C)c2ccccc2)no1` (stereo not drawn): the “activity change, positive = activation” value was -1.81% (inactive). Still for that read-out and setting: the same measure for `O=C(CSc1nc2ccccc2c(=O)n1-c1ccccc1F)N1CCOCC1`: -7.54% (inactive); for `C=CC[C@@H](Cc1ccc(F)cc1)C(=O)OC[C@H]1CCCN1C(=O)[C@H](CC=C)CC(=O)N(CCO)Cc1ccccc1`: 2.23% (inactive). On to `O=C(CSc1nc(-c2ccccc2)cs1)Nc1cccc([N+](=O)[O-])c1`, for which the Potency is 35.5 µM (active). `CCOC(=O)C1=CN(Cc2ccc(Br)cc2)S(=O)(=O)NC1C` (stereo not drawn): the “activity change, positive = activation” value was 7.34% (inactive). Regarding `C=CCC[C@H](Cc1ccc(F)cc1)C(=O)OC[C@@H](NC(=O)[C@@H](CC=C)CC(=O)N[C@H](CO)Cc1ccccc1)C(C)(C)C`, the “activity change, positive = activation” value is -0.891% (inactive).

Take `O=c1c2ccccc2c(-c2ccc(F)cc2)nn1-c1ccc(C(F)(F)F)cc1`: the “activity change, positive = activation” value was 3.3% (inactive). For the compound `Nc1ncnc2c1ncn2[C@@H]1O[C@H](CNS(=O)(=O)c2ccc(-c3ccno3)s2)[C@@H](O)[C@H]1O`, the “activity change, positive = activation” value was -6.9% (inactive). As to `CCCCNc1c(-c2ccc(OC)c(Sc3ccc(OC)cc3)c2)nc2ccc(Cl)cn12`, the “activity change, positive = activation” value was 5.53% (inactive).

On to `CC(C)CC1NC(=O)c2cc(Cl)ccc2-n2c1nc1ccccc1c2=O` (stereo not drawn), for which the “activity change, positive = activation” value was -4.01% (inactive).

On to `COc1cc(/C=C2\Oc3ccc(C#Cc4ccc(O)cc4)cc3C2=O)cc(OC)c1`, for which the “activity change, positive = activation” value is 14% (inactive). The same measure, in the same setting: the same measure for `COC(=O)[C@]1(C)N[C@H](CN(C)C(=O)c2ccc(C(C)(C)C)cc2)[C@@H]2C(=O)N(C)C(=O)[C@@H]21`: 0.555% (inactive). With `CCCN=C1N(C)C[C@@H]2[C@@H]3C(=O)N(Cc4ccccc4)C(=O)[C@@H]3[C@](C)(C(=O)OC)N12`, the “activity change, positive = activation” value is 11.5% (inactive). Same read-out and setting: the same measure for `COc1ccc(CNC(=O)C[C@H]2C[C@H](C(=O)N3CCOCC3)[C@@]3(C)c4[nH]c5cc(CCC(=O)N(C)C)ccc5c4CCN3C2=O)cc1OC`: 12.8% (inactive); for `O=C(COC(=O)c1cc[n+]([O-])cc1)Nc1ccc(Cl)c(C(F)(F)F)c1`: -6.74% (inactive). Still for that read-out and setting: for `CC1O[C@H](OC2C(COC3OC(CO)C(O)[C@H](O)C3O)OC(OC3CC[C@]4(C)C(CC[C@@]5(C)[C@@H]4C=C[C@]46OC[C@@]7(CCC(C)(C)C[C@H]74)C(O)C[C@@]56C)C3(C)C)C(O)C2O)C(O)C(O)C1O` (stereo partly drawn) the value was 0.455% (inactive); for `Cc1onc(-c2ccccc2)c1C(=O)N1CCN(S(=O)(=O)c2ccccc2C(F)(F)F)CC1`, 14.4% (inactive); for `COc1ccc2[nH]c3c(c2c1)CCN1C(=O)C(CC(=O)NCCc2ccccn2)C[C@H](C(=O)N2CCOCC2)[C@@]31C` (stereo partly drawn), 6.48% (inactive). Take `COc1cc2c(-c3ccc4c(c3)OCO4)c(-c3ccsc3)oc(=O)c2cc1OC`: the “activity change, positive = activation” value is 2.64% (inactive). With `COc1cc(S(=O)(=O)N2CCN(C(=O)C3CC3)CC2)ccc1NC(C)=O`, the “activity change, positive = activation” value is -5.44% (inactive). Consider `COc1ccc(CNC(=O)C[C@H]2C[C@H](C(=O)N3CCOCC3)[C@@]3(CCC4CCCC4)c4[nH]c5ccc(Cl)cc5c4CCN3C2=O)cc1OC`, for which the “activity change, positive = activation” value was 5.3% (inactive).

For the compound `COc1ccc(-c2nc3cc(C)ccn3c2NC2CCCCC2)cc1SC1CCCCC1`, the “activity change, positive = activation” value is 3.29% (inactive). Regarding `CCN(CC(=O)NC(C)C)C(=O)c1cc(S(=O)(=O)N2CCCCC2)ccc1N1CCCCC1`, the “activity change, positive = activation” value was -0.998% (inactive). For the compound `Cc1nn(-c2ccccc2)c(C)c1/C=C/C(=O)OC(C)C(N)=O` (stereo not drawn), the “activity change, positive = activation” value is 8.78% (inactive). With `Cc1ccc(CNC(=O)Cn2cnc3c(NCc4ccccc4)ncnc32)o1`, the “activity change, positive = activation” value is -1.49% (inactive).

In the case of `Oc1ccc(/C=N/Nc2ccc(C(F)(F)F)cn2)cc1O`, the “activity change, positive = activation” value was 18.2% (inactive). `COc1ccc(C(C(O)C(=O)c2c[nH]c3ccccc23)N2CCN(c3ccccc3)CC2)cc1` (stereo not drawn): the “activity change, positive = activation” value was -0.0809% (inactive). As to `Cc1ccc(C)c(S(=O)(=O)N2CCN(c3ncnc4sccc34)CC2)c1`, the “activity change, positive = activation” value was -8.28% (inactive). As to `COc1ccc(OC)c(NC(=O)COC(=O)Cc2ccsc2)c1`, the “activity change, positive = activation” value was 4.86% (inactive). On to `COc1ccc(-c2noc(CCC(=O)N3CCN(c4cccc(C)c4)CC3)n2)cc1`, for which the “activity change, positive = activation” value was -6.14% (inactive). Regarding `CC(C)(C)OC(=O)C[C@@H]1C/C=C\C[C@@H](CC(=O)N[C@@H](CO)Cc2ccccc2)C(=O)N2CCC[C@H]2COC1=O`, the “activity change, positive = activation” value was -0.764% (inactive). As to `CCOC(=O)C1CCN(C(=O)CN2C(=O)NC(C)(c3ccc4cc(OC)ccc4c3)C2=O)CC1` (stereo not drawn), the “activity change, positive = activation” value was -3.98% (inactive).
